Consider 20 compounds from PubChem BioAssay (Tox21).

A number with no mark means an inactive call. Inconclusive results are not listed. Active and inactive are the calls of the source. Calls come from the whole dose curve.

Assay [1] has as its target Acetylcholinesterase (Homo sapiens) (UniProt P22303). Put plainly: Acetylcholinesterase (AChE) small molecule antagonists: colormetric cell-based qHTS assay (AID 1347395). Note: nearly all actives have a fitted effect of over 30% in size. Note: potency is the fitted concentration of half-maximal effect. The method, boiled down:
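Homogeneous whole-cell format. SH-SY5Y cells seeded overnight, dosed with compound (30 min, 37 C, 5% CO2), then given DTNB/acetylthiocholine cocktail for 90 min at 37 C; colorimetric signal.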
In general terms: Quantitative high-throughput screening tests each substance at several concentrations.

For assay [2] the target is unchanged. Put plainly: Acetylcholinesterase (AChE) small molecule antagonists: enzyme-based qHTS assay (AID 1347397). Note: nearly all actives have a fitted effect of over 55% in size. The conditions noted are these: Potency: AChE enzyme activity inhibition; outcome: AChE enzyme activity inhibition. The method, boiled down:
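Enzyme inhibition was scored from DTNB-detected thiocholine formed by recombinant human AChE acting on acetylthiocholine. The 30 min compound preincubation and 10 min substrate reaction were both run at room temperature, with DMSO as vehicle control.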

Assay [3] shares this target. In words: Acetylcholinesterase (AChE) small molecule antagonists: fluorescence cell-based qHTS assay (AID 1347398). Note: nearly all actives have a fitted effect of over 50% in size. The conditions noted are these: Potency: AChE activity; outcome: AChE activity. The gist of the method: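 Endogenous acetylcholinesterase of SH-SY5Y neuroblastoma cells is measured in situ. After overnight attachment and 30 min compound exposure, cells receive acetylthiocholine and Thiolite Green; fluorescence is read after 40 min at room temperature.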

For assay [4] the target is unchanged. Put plainly: Acetylcholinesterase (AChE) small molecule antagonists: enzyme-based qHTS assay with human liver microsomes (AID 1347399). Note: nearly all actives have a fitted effect of over 60% in size. The conditions noted are these: Potency: qHTS inhibition; outcome: qHTS inhibition. The method, boiled down: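 Recombinant human AChE (50 mU/mL in the enzyme mix) and human liver microsomes (0.25 mg/mL final) were preincubated with compound and NADPH (0.25 mg/mL final) for 30 min at 37 C. Acetylthiocholine/DTNB was then added; thiocholine was read colorimetrically after 10 min at room temperature.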
% is set by controls: 0 for no effect and ±100 for the full control effect.

Acetylcholinesterase (Homo sapiens), sequence (P22303 whole entry, looked up): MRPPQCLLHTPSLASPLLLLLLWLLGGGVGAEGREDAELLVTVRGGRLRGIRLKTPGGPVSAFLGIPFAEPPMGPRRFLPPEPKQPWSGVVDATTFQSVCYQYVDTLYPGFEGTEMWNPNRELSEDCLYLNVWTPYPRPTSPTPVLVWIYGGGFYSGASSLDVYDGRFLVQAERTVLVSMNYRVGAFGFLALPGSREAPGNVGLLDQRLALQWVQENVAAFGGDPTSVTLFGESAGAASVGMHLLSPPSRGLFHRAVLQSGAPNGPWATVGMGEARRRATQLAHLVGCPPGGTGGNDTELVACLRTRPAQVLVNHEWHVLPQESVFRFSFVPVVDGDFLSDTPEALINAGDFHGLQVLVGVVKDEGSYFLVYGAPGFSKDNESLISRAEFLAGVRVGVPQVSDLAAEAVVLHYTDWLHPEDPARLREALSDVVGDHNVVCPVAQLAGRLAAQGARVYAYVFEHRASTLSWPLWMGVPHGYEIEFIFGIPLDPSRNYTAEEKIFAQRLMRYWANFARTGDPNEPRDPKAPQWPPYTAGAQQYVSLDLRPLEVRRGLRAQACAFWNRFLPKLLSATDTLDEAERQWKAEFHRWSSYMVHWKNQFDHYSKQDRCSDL

`CCCCC(CC)CNC(=O)CC(C)OC(=O)CCC(=O)O` (stereo not given): the Potency result in assay [1], in assay [2], in assay [3] and in assay [4] was “inactive” in each case.

With `OC/C=C/CO`, in assay [1], the Potency was 35.5 µM (active). The Potency entry in assay [2], in assay [3] and in assay [4] was “inactive” each time.

As to `CCC(=O)OCc1ccc(OC)cc1`, the Potency result in assay [1], in assay [2], in assay [3] and in assay [4] was “inactive” in each case.

In the case of `COc1cc2c(cc1OC)C(=O)CC2`, the Potency result in assay [1], in assay [2], in assay [3] and in assay [4] was “inactive” throughout.

Take `COc1ccc([C@@H]2Sc3ccccc3NC(=O)[C@@H]2O)cc1`: the Potency result in assay [1], in assay [2], in assay [3] and in assay [4] was “inactive” each time.

Take `CC(C)C1CCC(C(=O)N[C@H](Cc2ccccc2)C(=O)O)CC1` (stereo not given in full): the Potency entry in assay [1], in assay [2], in assay [3] and in assay [4] was “inactive” each time.

In the case of `NCC1(Cc2noc(=O)[nH]2)CCCCC1`, the Potency entry in assay [1], in assay [2], in assay [3] and in assay [4] was “inactive” each time.

Turning to `C=CC(=O)OCCCl`, the Potency result in assay [1], in assay [2], in assay [3] and in assay [4] was “inactive” throughout.

For `O=C1CCCc2c1cc1ccc3cccc4ccc2c1c34`, the Potency result in assay [1], in assay [2], in assay [3] and in assay [4] was “inactive” throughout.

For the compound `C=CCCCCCCCCCCC`, in assay [1], the activity, negative = inhibition was -0.0098% [at 10.5 µM]. Moreover, the activity change, negative = inhibition in assay [2] is 0.273% [at 10.5 µM]; in assay [3], 5.55% [at 10.5 µM]; in assay [4], 0.324% [at 10.5 µM].

Turning to `CC(C)OC(=O)c1cc2c(OCC(O)CNC(C)(C)C)cccc2[nH]1` (stereo not given), the Potency result in assay [1], in assay [2], in assay [3] and in assay [4] was “inactive” in each case.

Turning to `CN(CC1(C)CCCO1)S(=O)(=O)c1ccc(Cl)c(S(N)(=O)=O)c1` (stereo not given), the Potency result in assay [1], in assay [2], in assay [3] and in assay [4] was “inactive” in each case.

Take `C[N+]1([O-])CCOCC1`: the Potency result in assay [1], in assay [2], in assay [3] and in assay [4] was “inactive” in each case.

With `C[C@@H]1C[C@H]2[C@@H]3C[C@H](F)C4=CC(=O)C(Cl)=C[C@]4(C)[C@@]3(F)[C@@H](O)C[C@]2(C)[C@@]1(O)C(=O)CO`, the Potency entry in assay [1], in assay [2], in assay [3] and in assay [4] was “inactive” each time.

For the compound `O=C1CCC(=O)N1Cl`, the Potency entry in assay [1], in assay [2], in assay [3] and in assay [4] was “inactive” throughout.

Regarding `CC[N+]1(CC)CCC(=C(c2ccccc2)c2ccccc2)C1C` (stereo not given), the Potency entry in assay [1], in assay [2], in assay [3] and in assay [4] was “inactive” throughout.

Turning to `CCN(CC)c1cccc(C)c1`, the Potency entry in assay [1], in assay [2], in assay [3] and in assay [4] was “inactive” each time.

For `C[C@@H]1CC[C@H]2C(C)(C)[C@H]3C[C@@]12CC[C@@]3(C)O`, the Potency result in assay [1], in assay [2], in assay [3] and in assay [4] was “inactive” in each case.

Turning to `CCCCN(CCCC)C(C(N)=O)c1ccc(OC)cc1` (stereo not given), the Potency entry in assay [1], in assay [2], in assay [3] and in assay [4] was “inactive” each time.

Consider `C[C@]12CC[C@H]3C(=CCc4cc(O)ccc43)[C@@H]1CCC2=O`, for which the Potency result in assay [1], in assay [2], in assay [3] and in assay [4] was “inactive” throughout.
